FUS suppressor: rescues growth of FUS-expressing yeast | 0.24% of 390,000 active | Potency, µM (titrated, usually from 76.6 µM), actives largely listed as activators | S. cerevisiae FUS-expressing, growth rescue, OD600, 24 h; note: nearly all actives have a fitted effect of over 55% in size
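Yeast FUS proteinopathy model; galactose-induced FUS (2%), starting OD 0.005. Cpds in dilution series, 24hr, 30C, 99% humidity. Abs 600 nm growth. Pos ctrl CP55940 (top 92uM final); neg ctrl DMSO.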
TDP43 rescue: rescues yeast growth from TDP-43 toxicity; TDP-43 expressing yeast growth rescue, BacTiter-Glo, 24 h; Potency, µM (highest dose often 46.1 µM), most hits filed as activators; 1.8% of 410,000 active; AID 652104; note: nearly all actives have a fitted effect of over 50% in size
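Galactose-induced TDP-43 yeast, OD600=0.02, compound pinned; 24 hr, 30 deg C; BacTiter-Glo luminescence for growth. Inhibitors of TDP-43 toxicity read as activators.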
aSyn yeast inh: alpha-synuclein toxicity inhibition in yeast; 0.14% of 370,000 active; Potency, µM (doses to about 46.1 µM), usual class: activators; Yeast expressing alpha-synuclein, growth rescue, BacTiter-Glo, 24 h; note: nearly all actives have a fitted effect of over 65% in size
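Screening used galactose-induced yeast with toxic alpha-synuclein levels, exposed to compound for 24 hr at 30 deg C. Cell growth, read with BacTiter-Glo luminescence, gave the measured signal.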
Abeta rescue: A-beta toxicity reversal in yeast | yeast expressing A-beta42, growth rescue, OD600, 48 h; response scale: 0% DMSO, 100% iron-clioquinol control | Potency, µM (top dose mostly 46.1 µM), usual class: activators | 0.063% of 410,000 active; note: nearly all actives have a fitted effect of over 55% in size
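Growth rescue measured by 600 nm absorbance after 48 h yeast culture at 30 C with compound. Values normalized between DMSO and an equimolar ferric chloride plus clioquinol control.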
Numbers stand for hits; [ ] = remark or other dose. Shown are actives, neighbours in structure and some others; about 2.1% of the full set was active somewhere. Calls come from the whole dose curve; as a rule, active = well fitted curve in the direction sought with a large enough effect; inconclusive = small, poorly fitted or top-dose-only effect, or another doubt; inactive = no such curve, though single readings can be large; an effect the other way counts as inactive or inconclusive.

For O=C(CNc1ccccc1-c1ccccc1)NCc1ccccc1 the results were TDP43 rescue 20µM, aSyn yeast inh inactive and Abeta rescue inactive.
NC(=O)C1CCN(C2=C(Cl)C(=O)c3ccccc3C2=O)CC1 was read as FUS suppressor inactive, TDP43 rescue 13µM, aSyn yeast inh inactive and Abeta rescue inactive.
Screening O=C(c1ccc2nc[nH]c2c1)N1CCN(c2cccc(C(F)(F)F)c2)CC1 returned FUS suppressor inactive, TDP43 rescue inactive, aSyn yeast inh inactive and Abeta rescue inactive.
CC[C@@H]1/C(=C/c2ccccc2)N2C(=O)C[C@@H](c3ccccc3)N=C2N1Cc1ccc(OC)cc1OC was read as FUS suppressor inactive.
For Cc1cc2occ(CC(=O)N(C)CC(=O)Nc3ccccc3C(F)(F)F)c2cc1C the results were FUS suppressor inactive, TDP43 rescue 20µM, aSyn yeast inh inactive and Abeta rescue inactive.
Screening COC(=O)c1ccc(CSc2nnc(Nc3ccc(OC)cc3)s2)o1 returned FUS suppressor inactive, TDP43 rescue inactive, aSyn yeast inh inactive and Abeta rescue inactive.
Cc1nc(Cl)c(C(=O)NC(=O)NCc2ccccc2)c(C)c1Cl was read as FUS suppressor inactive, TDP43 rescue 14µM, aSyn yeast inh inactive and Abeta rescue inactive.
For CCOC(=O)CSc1nc(N)c(C(=O)Nc2ccc(N(C)C)cc2)s1 the results were FUS suppressor 32µM, TDP43 rescue inactive, aSyn yeast inh inactive and Abeta rescue inactive.
`Cc1ccc(CCNC(=O)CCCn2c(=O)c3cccn3c3ccc(F)cc32)cc1` gave FUS suppressor inactive, TDP43 rescue 35µM and Abeta rescue inactive.
Screening COc1cccc(NC(=O)COC(=O)c2nc(Cl)ccc2Cl)c1 returned FUS suppressor inactive, TDP43 rescue 16µM, aSyn yeast inh inactive and Abeta rescue inactive.
For CC(=NO)c1ccc2c(c1)C(=NO)c1ccccc1-2 the results were TDP43 rescue 13µM, aSyn yeast inh inactive and Abeta rescue inactive.
`Cc1nc(-c2cccnc2)sc1C(=O)Nc1ccc(C(F)(F)F)cc1` gave FUS suppressor inactive, TDP43 rescue 11µM, aSyn yeast inh inactive and Abeta rescue inactive.
For COc1ccc(OCC(=O)O/N=C(\N)c2ccc(OC)cc2)cc1 the results were FUS suppressor inactive, TDP43 rescue inactive, aSyn yeast inh inactive and Abeta rescue inactive.
Screening Cc1cc(N2CCOCC2)nc(SCc2ccc(Cl)cc2Cl)n1 returned FUS suppressor inconclusive, TDP43 rescue 35µM, aSyn yeast inh inactive and Abeta rescue inactive.
Screening O=C(NCc1ccco1)c1cccc2c(-c3ccc(F)c(F)c3)coc12 returned FUS suppressor inactive, TDP43 rescue 14.1µM, aSyn yeast inh inactive and Abeta rescue inactive.
Screening Cc1ccccc1Cn1cnc2ccccc2c1=O returned FUS suppressor inactive, TDP43 rescue inconclusive, aSyn yeast inh inactive and Abeta rescue inactive.
c1cncc(-c2ccc3[nH]ccc3c2)c1 was read as FUS suppressor inactive, TDP43 rescue inactive, aSyn yeast inh inactive and Abeta rescue inactive.
`COc1ccc(Cc2nc3ccccc3n2Cc2ccccc2C)cc1` gave FUS suppressor inactive, TDP43 rescue inactive and Abeta rescue inactive.
For Cc1c(C2(c3cc(C(C)C)c(O)c(Br)c3C)OS(=O)(=O)c3ccccc32)cc(C(C)C)c(O)c1Br the results were aSyn yeast inh inactive.
Screening O=C(OCCCOc1ccc(F)cc1)c1ccc(O)cc1O returned FUS suppressor inactive, TDP43 rescue 13µM, aSyn yeast inh inactive and Abeta rescue inactive.
For O=C(Cn1nnc(-c2ccc(N3CCOCC3)cc2)n1)c1cccc(F)c1 the results were FUS suppressor inactive.
`COc1cccc(C(=O)NCCc2csc(-c3ccc(Cl)cc3)n2)c1` gave FUS suppressor inactive, TDP43 rescue 35.5µM and Abeta rescue inactive.
`O=S(=O)(NCCc1csc2nc(-c3ccc(Cl)cc3)nn12)c1cccs1` gave FUS suppressor inactive, TDP43 rescue inactive and Abeta rescue inactive.
Screening COc1ccccc1CNC(=O)c1ccc(Cn2c(SCc3ccccc3)nc3cccnc32)cc1 returned FUS suppressor inconclusive, TDP43 rescue inactive and Abeta rescue inactive.
Fc1ccc(Cn2c(-c3cccc(Br)c3)nc3ccccc32)cc1 was read as FUS suppressor inactive, TDP43 rescue 22µM and Abeta rescue inactive.

Screening results as filed in PubChem.
